Screens (PubChem BioAssay)
This is a sample that favours compounds with a hit; in the whole collection about 4.5% have one here.
DAX1 inh-1 = inhibitors of human orphan nuclear receptor DAX1 (NR0B1) | P51843 | HEK293 Gal4-DAX1 luciferase reporter, luminescence | inhibition, % at 6.75 µM | 0.99% of 340,000 active;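 active = inhibition above the mean over all tested compounds plus 3 SD, cut at about 4.2% in these data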;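 note: 0% = DAX1-transfected cells with DMSO and 100% = empty-vector control cells with DMSO; inhibition shows as a rise in luminescence from relieved DAX1 repression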
Target sequence (P51843 207-470 limits assumed): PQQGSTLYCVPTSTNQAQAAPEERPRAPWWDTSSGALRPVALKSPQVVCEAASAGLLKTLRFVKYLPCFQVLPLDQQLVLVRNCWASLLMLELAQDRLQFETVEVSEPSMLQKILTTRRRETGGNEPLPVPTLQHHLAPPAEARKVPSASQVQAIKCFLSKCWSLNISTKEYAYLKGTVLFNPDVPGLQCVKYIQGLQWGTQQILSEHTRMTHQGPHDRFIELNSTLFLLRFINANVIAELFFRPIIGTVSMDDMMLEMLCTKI
DAX1 inh-2 = inhibitors of DAX1 repression of SF-1 activated StAR promoter | HEK293T StAR-luciferase reporter, SF-1/DAX-1 repression relief | inhibition, % at 6.8 µM | 1.1% of 370,000 active | AID 652010;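 active = inhibition above the mean over all tested compounds plus 3 SD, cut at about 3.6% in these data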;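 note: 0% = DAX-1 cells with DMSO and 100% = cells lacking DAX-1 with DMSO; higher inhibition means more luminescence from relief of DAX-1 repression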
hgDAF12 agonist = hgDAF-12 agonism, primary luciferase screen | HEK293 GAL4-hgDAF12 UAS-luciferase reporter, agonist luminescence; normalized to butyrate control | AID 687014 | 1.8% of 370,000 active | activation, % at 6.8 µM;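 active = activation above a cutoff set at the mean of all screened compounds plus 3 SD, cut at about 10% in these data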;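 note: 0% = DMSO wells and 100% = sodium butyrate wells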
GAA850 FXN act = frataxin GAA850 promoter activation; AID 540364; HEK293 lucGAA850 FXN promoter luciferase reporter, 24 h; percent of 10 µM SAHA response; activation, % at 6 µM; 0.56% of 360,000 active;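 active = activation above the average of all compounds screened plus 3 SD, cutoff fixed separately per campaign, cut at about 7.5% in these data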;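 note: 0% = DMSO wells and 100% = 10 µM SAHA wells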
hcDAF12 agonist = activates DAF-12 receptor from parasite H. contortus. HEK293 hcDAF-12 lit1-tk-luc reporter, luminescence; 0% DMSO, 100% Δ7-dafachronic acid. 1.4% of 370,000 active. activation, % at 6.8 µM;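 active = activation above the mean of all tested compounds plus 3 SD, cut at about 5.5% in these data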;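 note: 100% = response to 3 µM Δ7-dafachronic acid high control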
ssDAF-12 act = activators of S. stercoralis DAF-12 nuclear receptor; HEK293 ssDAF-12/GRIP1 lit1-tk-luc reporter, luminescence; % of 3 µM dafachronic acid response; 1% of 370,000 active; AID 652126; activation, % at 6.8 µM;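 active = activation above the mean over all tested compounds plus 3 SD, cut at about 0.9% in these data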;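 note: 0% = DMSO-only wells and 100% = 3 µM delta7-dafachronic acid wells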
An asterisk follows results filed as active; . = no result given.

SMILES | DAX1 inh-1 | DAX1 inh-2 | hgDAF12 agonist | GAA850 FXN act | hcDAF12 agonist | ssDAF-12 act
COC(=O)C1CCN(C(=O)COC(=O)c2cc(-c3cccs3)nn2-c2ccccc2)CC1 | 4.6* | -1.4 | 3.2 | -0.4 | -1.5 | -0.8
CCOC(=O)/C(C#N)=C/c1cn(CCC(=O)O)nc1-c1ccc(OC)cc1 | 6.6* | 0.3 | 0.2 | -0.6 | -0.5 | -0.9
CC(=O)Nc1cccc(-c2cc(C)c3cc4c(cc3n2)OCO4)c1 | 1.6 | 1.4 | 7.1 | 5.7 | 5.6* | -0.1
O=C(NCCCNC1CCCCC1)c1ccc(/C=N/O)nc1 | -0.9 | 0.9 | 0.1 | -1.0 | 5.0 | 1.5*
Cc1cc(Br)cn2c(Cc3cccc(F)c3)c(-c3ccco3)nc12 | . | -0.2 | -4.0 | . | -0.2 | -0.9
COc1ccc(OCC(=O)N2CCc3ccccc32)c([N+](=O)[O-])c1 | 2.0 | 3.6 | 5.0 | 3.2 | 5.6* | 0.2
COc1cc(/C=C/C(=O)c2c(O)cc(C)oc2=O)cc(OC)c1O | 0.6 | -0.4 | -1.5 | 2.6 | -0.6 | -0.4
CCCOc1ccc(C(=O)N2CCC(Oc3cccnc3)CC2)cc1 | . | -1.1 | -1.8 | . | -1.1 | -1.7
O=C1CN(c2ccccc2)C(=S)N1C(=O)c1ccccc1 | 5.8* | 1.9 | 11.4* | 4.3 | 5.7* | 0.6
CCN(CC(=O)Nc1ccc2c(c1)OCCO2)C(=O)CSCC(=O)Nc1ccc(C)cc1 | 0.4 | 1.2 | 0.8 | 0.3 | 1.3 | -1.2
CC(NC(=O)c1ccc(C#N)cc1)C1CC2CCC1C2 (stereo not drawn) | 5.4* | -0.3 | -1.3 | 0.9 | -0.8 | -0.8
O=C(Cc1ccc(Cl)cc1)Nc1nc2ccccc2[nH]1 | 0.3 | -0.1 | -0.3 | 3.2 | 4.6 | -1.3
CCC(=O)Nc1ccc(C(=O)N/N=C/c2ccccc2[N+](=O)[O-])cc1 | -0.8 | 0.9 | 5.2 | -0.4 | -1.1 | -0.6
CC1(C)Cc2nc3sc(C(=O)NCCCO)c(N)c3cc2CO1 | 6.5* | 0.0 | 2.5 | 0.2 | 4.5 | 0.4
Cc1ccc(C(NC(=O)CN2C(=O)NC3(CCCC3)C2=O)c2ccccc2)cc1 (stereo not drawn) | 3.4 | 0.1 | -0.6 | 2.5 | 0.0 | -1.8
CCOc1cc(C(=O)Nc2nnc(C)s2)cc(OCC)c1OCC | 1.1 | -0.1 | 2.0 | 1.1 | -0.1 | -1.0
Cc1ccc(NC(=O)CSc2nnc3ccccn23)c(Cl)c1 | 4.0 | 2.8 | 8.3 | 1.5 | 2.9 | 0.6
N/C(=N\OC(=O)CSc1ccccc1)c1ccncc1 | 1.6 | 3.6 | 7.8 | 4.3 | 5.7* | -0.2
CC(=O)c1ccc(CCCC(=O)O)cc1 | 4.9* | -0.5 | -1.7 | -0.4 | 1.7 | -1.3
O=C(O)c1cc(N/N=C/c2ccncc2)ccc1Cl | -3.2 | 0.6 | 1.1 | 1.9 | -0.1 | -0.7
Fc1ccc(CSc2nc3ccccc3[nH]2)cc1 | 3.3 | 3.4 | 11.6* | 2.2 | 3.1 | -0.2
COc1cccc(NC(=O)c2ccc3nc(C)c(N(C)Cc4ccc(NC(C)=O)cc4)n3c2)c1 | . | -0.3 | -1.8 | 0.2 | -1.0 | -1.2
O=C(O)c1ccc(C=Nn2c(-c3ccc(F)cc3)n[nH]c2=S)cc1 | . | -0.6 | 5.5 | . | -1.8 | -1.5
CCN(C)c1ccc(/C=N\n2nnnc2N)cc1 | 0.6 | -1.2 | 12.5* | 0.7 | -0.2 | -0.5
COc1ccc(Cc2c(-c3ccc(Cl)cc3)nc3cc(C)c(Br)c(C)n23)c(C)c1 | . | 1.1 | 13.2* | . | 5.1 | 0.9*
SMILES | DAX1 inh-1 | DAX1 inh-2 | hgDAF12 agonist | GAA850 FXN act | hcDAF12 agonist | ssDAF-12 act
COc1ccc(N/N=C(\C#N)C(=N)N2CCCCC2)cc1 | 6.4* | 0.3 | 9.7 | 3.1 | 0.8 | -0.8
O=C(NC(c1ccc(Cl)cc1)c1ccsc1)C1CCN(Cc2ccc(Oc3ccccc3)cc2)CC1 (stereo not drawn) | . | 0.4 | 0.3 | -2.3 | -1.9 | -1.7
Cc1csc(N/N=C/c2ccccn2)n1 | -1.9 | 2.3 | 9.3 | 0.2 | 6.2* | 1.3*
CC(Sc1ccccn1)C(=O)Nc1ccccc1 (stereo not drawn) | 1.6 | 1.8 | 13.2* | 4.2 | 3.5 | -0.3
Nc1nc(N)c2[nH]c(-c3ccccc3)nc2n1 | 1.0 | 0.5 | 1.3 | 2.5 | -1.4 | -1.4
Cc1cc(C(=O)CSc2nnnn2C)c(C)n1CCc1ccc(F)cc1 | 0.8 | -0.5 | 1.9 | -0.6 | 4.4 | -0.5
c1ccc(-c2nc3ccccn3c2NCc2ccc3c(c2)OCO3)cc1 | -1.1 | 0.0 | 6.2 | 1.5 | -0.4 | -0.9
O=C(Nc1ccc(F)cc1)OCc1cn(Cc2ccc(Cl)cc2)nn1 | . | 0.2 | -2.6 | . | -1.4 | -0.9
CSc1ccccc1NC(=O)c1cc(C)on1 | -0.5 | 0.3 | 0.5 | 0.3 | -0.2 | -1.4
COc1cc(C(=O)Oc2c(OC)cc(C(=S)N3CCOCC3)cc2OC)cc(OC)c1OC | 5.0* | 0.0 | -3.0 | 0.1 | -1.2 | -1.6
CCCC1CCC2(CC1)CCC2OC(=O)Nc1ccc(F)cc1 (stereo not drawn) | . | . | 2.5 | . | -2.1 | -1.6
Cc1cc(C)nc(SCC(=O)N2CCc3ccccc32)n1 | 0.9 | 4.3* | 4.3 | 3.9 | 0.2 | -0.5
CCCc1nn(C)c(C(N)=O)c1[N+](=O)[O-] | 0.9 | 0.9 | 1.5 | 1.5 | 5.2 | 1.0*
O=c1c2ccccc2oc2ccccc12 | . | 0.6 | 2.0 | 0.8 | -1.2 | -1.1
O=C(Nc1ccccc1)OCCN1C(=O)CCC12CCC(c1ccccc1)CC2 (stereo not drawn) | . | -0.3 | 2.5 | . | -2.9 | -1.4
CCN(CC)C(=O)CC[C@H]1CC[C@]2(CCCN(Cc3nccn3C)C2)O1 | . | 0.9 | 0.1 | . | -0.4 | -0.9
C=CCN1C(=O)[C@@H](CC(=O)NCC2CCCCC2)[C@]2(C(=O)OCC)CCCCC/C=C/12 | . | 0.1 | 0.3 | . | -0.6 | -0.2
O=C(N/N=C/c1ccc([N+](=O)[O-])cc1)c1[nH]ncc1Br | 4.7* | 1.9 | 8.8 | 7.2 | 0.2 | 0.1
CN1CC=C(c2ccccc2)N(c2ccc(Br)cc2)C1=O | . | -0.2 | 7.1 | . | 2.9 | -1.2
C/C(=N/NC(=O)c1ccco1)c1cccc(NC(=O)c2ccc(C)s2)c1 | 2.2 | 2.2 | 12.0* | 3.0 | 5.0 | -0.3
